A selection: hits, their analogues and other compounds. The true share with any hit is near 0.81%.
SRC3 inh – inhibits human SRC3 coactivator; AID 588352; inhibition, % at 3.6 µM; HEK293 GAL4-SRC3 luciferase reporter, luminescence; Q9Y6Q9; 360,000 compounds, 0.17% hits;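 active means inhibition above a per-campaign cutoff, the mean of all compounds plus 3 SD, cut at about 60% in these data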;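 further: 0% = DMSO-treated cells and 100% = gossypol-treated cells at 36 µM; higher means less SRC3-driven luciferase light from the GAL4 reporter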
SRC2 inh – human SRC2 (NCOA2) inhibition | inhibition, % at 9 µM | HEK293 GAL4-SRC2 luciferase reporter, luminescence | 370,000 compounds, 0.17% hits | AID 651957;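 active means inhibition above the mean inhibition of all tested compounds plus 3 SD, set per campaign, cut at about 52% in these data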;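 further: 0% = DMSO treated cells and 100% = cells given Gossypol at 36 µM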
Target sequence (Q15596 whole entry, looked up, the tested form may be a part): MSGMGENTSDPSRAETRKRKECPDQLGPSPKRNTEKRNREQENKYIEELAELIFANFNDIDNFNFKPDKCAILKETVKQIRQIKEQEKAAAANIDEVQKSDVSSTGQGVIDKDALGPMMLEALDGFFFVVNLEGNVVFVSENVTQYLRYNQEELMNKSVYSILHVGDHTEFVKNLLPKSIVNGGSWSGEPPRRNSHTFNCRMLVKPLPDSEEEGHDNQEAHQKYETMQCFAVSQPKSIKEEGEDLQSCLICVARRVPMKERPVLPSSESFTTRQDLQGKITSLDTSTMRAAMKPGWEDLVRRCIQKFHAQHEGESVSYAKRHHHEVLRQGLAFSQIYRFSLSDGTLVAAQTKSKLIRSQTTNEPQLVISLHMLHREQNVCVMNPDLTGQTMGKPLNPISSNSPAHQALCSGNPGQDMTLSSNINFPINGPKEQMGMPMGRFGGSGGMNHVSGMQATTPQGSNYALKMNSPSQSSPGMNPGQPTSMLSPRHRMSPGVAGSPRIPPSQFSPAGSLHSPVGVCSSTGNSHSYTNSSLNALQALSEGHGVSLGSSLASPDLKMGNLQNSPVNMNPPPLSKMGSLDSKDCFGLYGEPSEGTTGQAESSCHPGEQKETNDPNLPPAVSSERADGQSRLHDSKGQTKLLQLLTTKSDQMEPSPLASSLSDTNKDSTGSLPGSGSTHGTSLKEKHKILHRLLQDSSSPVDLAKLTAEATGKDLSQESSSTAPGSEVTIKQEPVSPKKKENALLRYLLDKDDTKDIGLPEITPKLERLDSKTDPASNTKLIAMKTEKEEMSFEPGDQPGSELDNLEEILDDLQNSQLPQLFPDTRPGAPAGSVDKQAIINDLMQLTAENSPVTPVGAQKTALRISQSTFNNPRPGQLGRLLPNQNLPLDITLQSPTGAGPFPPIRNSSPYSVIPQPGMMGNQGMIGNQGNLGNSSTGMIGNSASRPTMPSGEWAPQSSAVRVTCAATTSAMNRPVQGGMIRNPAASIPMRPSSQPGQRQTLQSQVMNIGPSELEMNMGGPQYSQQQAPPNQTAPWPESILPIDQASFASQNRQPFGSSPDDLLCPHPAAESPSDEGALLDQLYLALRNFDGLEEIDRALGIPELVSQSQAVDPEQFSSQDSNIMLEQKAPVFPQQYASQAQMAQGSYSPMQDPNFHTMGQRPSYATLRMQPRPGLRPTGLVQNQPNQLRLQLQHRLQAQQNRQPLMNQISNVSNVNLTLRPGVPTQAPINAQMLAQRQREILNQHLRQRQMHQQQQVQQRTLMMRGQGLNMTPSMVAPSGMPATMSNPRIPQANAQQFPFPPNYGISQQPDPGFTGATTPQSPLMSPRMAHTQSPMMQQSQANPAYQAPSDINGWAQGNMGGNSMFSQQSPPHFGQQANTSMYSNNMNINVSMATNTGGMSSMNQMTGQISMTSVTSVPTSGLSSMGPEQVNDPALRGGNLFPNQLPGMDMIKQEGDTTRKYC
NCOA1 inh – inhibits human SRC1 coactivator; Q15788; HEK293 GAL4-SRC1 luciferase reporter, luminescence; inhibition, % at 3.6 µM; 360,000 compounds, 0.12% hits;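 active means inhibition above the campaign mean plus 3 SD, with each screening campaign given its own cutoff, cut at about 60% in these data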;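 further: 0% = DMSO treated cells and 100% = gossypol at 36 µM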
LRH-1 inv ag – suppresses constitutive activity of human LRH-1. O00482. HEK293T StAR-luciferase reporter, LRH-1 transfected, 24 h. inhibition, % at 3.6 µM. 360,000 compounds, 0.13% hits. AID 602396;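 active means inhibition above the mean inhibition of all tested compounds plus 3 SD, cut at about 73% in these data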;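 further: 0% = DMSO wells and 100% = reporter-only cells lacking LRH-1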
COUP-TFII inh – blocks human COUP-TFII nuclear receptor; HEK293T NGFI-A luciferase reporter, luminescence; inhibition, % at 8.6 µM; 370,000 compounds, 0.7% hits; AID 686940;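 active means inhibition above a per-plate cutoff, mean inhibition of test wells between control levels plus 3 SD, cut at about 38% in these data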;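 further: cells cotransfected with COUP-TFII expression vector driving the NGFI-A reporter; 0% = median of COUP-TF2 test wells and 100% = reporter-only cells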
VP16 Luc counter – inhibits VP16 reporter, flagging COUP-TFII antagonist hits; shares compounds with COUP-TFII inh; 2,500 compounds, 25% hits; HEK293 Gal4-VP16 luciferase reporter, luminescence; inhibition, % at 8.5 µM; in the data active means inhibition above about 13%
COUP-TFII conf – confirmation of human COUP-TFII (NR2F2) inhibitors; shares compounds with COUP-TFII inh; HEK293 NGFI-A luciferase reporter, luminescence; inhibition, % at 8.5 µM; 2,500 compounds, 45% hits; AID 687008;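 active means mean inhibition over three repeats above a set limit taken from the earlier primary screen, cut at about 38% in these data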;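 further: 100% = cells given the luciferase reporter alone without the COUP-TF2 vector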
Active calls of the source: *; / = not tested or not shown.

SMILES	SRC3 inh	SRC2 inh	NCOA1 inh	LRH-1 inv ag	COUP-TFII inh	VP16 Luc counter	COUP-TFII conf
CCC(CO)Oc1cc(NCc2ccccc2)c2ncn(C(C)C)c2c1 (stereo not drawn)	-26	-11	10	-9	25	/	/
O=C(NCCc1ccc(F)cc1)c1ccc(Cl)c(S(=O)(=O)N2CCOCC2)c1	15	21	11	3	40*	-10	8
Clc1ccccc1C1=Nn2c(nnc2-c2ccncc2)SC1	66*	54*	58	31	40*	6	28
O=C(Nc1cccc(Cl)c1)c1ccc(F)c(S(=O)(=O)NCc2cccs2)c1	20	8	6	8	38*	-10	13
Nc1ncnc2c1ncn2C1O[C@H](CO)[C@@H](O)[C@@H]1O (stereo partly drawn)	-5	-7	-5	3	2	/	/
O=C(COC(=O)c1n[nH]c2ccccc12)Nc1ccc(S(=O)(=O)N2CCCC2)cc1	24	16	-3	27	46*	1	21
Cc1ccc(-n2[nH]c(=O)c(-c3ccccn3)c2C)cc1	13	29	-24	-26	44*	-51	2
CCc1c(C)nc2ncnn2c1NCCc1ccccc1	0	-17	14	6	24	/	/
Cc1ccc(-n2c(SCC(=O)c3ccc(-c4ccccc4)cc3)nnc2-c2ccc(C(C)(C)C)cc2)cc1	/	-11	/	/	10	/	/
Cc1cc(C)n2nc(S(=O)(=O)NC3CCCCC3)nc2n1	18	-18	-35	4	5	/	/
Cc1ccc(SCc2cc(=O)[nH]c(Nc3nc(C)c4ccc(C)cc4n3)n2)cc1	17	-23	-53	15	-7	/	/
COc1ccc(N2CCN(C(=O)CCCCCn3c(=S)[nH]c4cc5c(cc4c3=O)OCO5)CC2)cc1	-14	/	-14	8	/	/	/
Cc1c(Cl)cccc1-n1c(SCC(=O)N2CCC(C(=O)O)CC2)nc2ccccc2c1=O	-14	-5	0	4	12	/	/
CCC(=O)c1cn(CC(=O)Nc2ccccc2)c2ccccc12	-27	7	-3	-16	-3	/	/
CN1CCN(c2ccc(Cl)cc2NC(=O)CCN2C(=O)c3ccccc3C2=O)CC1	12	11	-11	10	-5	/	/
CC(C)(CCl)C(=O)Nc1ccc(OC(F)(F)F)cc1	-2	-33	-6	-1	-11	/	/
c1ccc2[nH]c(CNc3nc(N4CCOCC4)nc4c3ncn4-c3ccsc3)nc2c1	/	/	/	/	52*	20*	46*
c1ccc2cc3[nH]c(CNc4nc(N5CCOCC5)nc5c4ncn5-c4ccsc4)nc3cc2c1	/	/	/	/	63*	12	42*
COC(=O)[C@]12C[C@H](CC(=O)NCc3cccc(C(F)(F)F)c3)C(=O)N(Cc3ccc(Cl)cc3Cl)C1=C[C@H](COCc1ccccc1)O[C@@H]2C	/	-7	/	/	-3	/	/
COc1ccc(/C=C/c2c([N+](=O)[O-])c(=O)n(C)c(=O)n2C)cc1OC	-24	-5	-15	-10	-8	/	/
CCOC(=O)c1cc(-c2ccc(C)cc2)n(CCC(=O)N2CCN(c3ccccn3)CC2)c1C	12	8	-8	11	39*	-6	8
Cc1ccccc1-c1cccc2c3c([nH]c12)[C@@H]1C[C@H]2[C@@H](CN1CC3)[C@H](C)ON2C	/	-1	/	/	-9	/	/
Cc1cc(C(=O)COC(=O)c2cccc(NS(C)(=O)=O)c2)c(C)n1CC1CCCO1 (stereo not drawn)	38	9	47	39	72*	-26	57*
O=C(Nc1ccc(N2CCN(C(=O)c3ccccc3)CC2)c(Cl)c1)c1ccco1	12	9	8	3	16	/	/
CCOC(=O)C1CCN(c2cc(C)nc3ccc(OC)cc23)CC1	27	23	5	18	42*	2	7
SMILES	SRC3 inh	SRC2 inh	NCOA1 inh	LRH-1 inv ag	COUP-TFII inh	VP16 Luc counter	COUP-TFII conf
O=C(CCn1cnc2ccccc2c1=O)Nc1ccc(S(=O)(=O)N2CCCC2)cc1	-3	-7	-4	-1	-5	/	/
Cc1ccnc(NC(=O)CSc2ccc3c(c2)OCCO3)c1	-41	-58	-59	-32	-22	/	/
COC(=O)c1ccc2nc(NC(=O)C(C)(C)C)sc2c1	37	22	25	18	66*	-75	35
Cc1ccc(NC(=O)C2CCCN(C(=O)c3ccc(Cl)cc3)C2)cc1S(=O)(=O)N1CCOCC1 (stereo not drawn)	10	-12	12	15	38*	-7	3
CCCc1c(-c2ccccc2OC)ncn1CCc1ccccc1OC	/	9	/	/	31	/	/
O=C(O)CCCc1nc(-c2ccc(Cl)cc2)no1	13	40	3	12	44*	32*	14
O=C(NCC1COc2ccccc2O1)c1ccc(NC(=O)c2c(Cl)cccc2Cl)cc1 (stereo not drawn)	/	17	/	/	5	/	/
Cn1c(CN2CCCCC2)nc2cc(NC(=O)c3cccc(Br)c3)ccc21	-15	-26	-12	32	49*	-43	11
CC1(C(=O)NCc2cccnc2)Cc2c(-c3cccc(C(F)(F)F)c3)ccnc2O1 (stereo not drawn)	-26	6	1	-2	39*	-8	7
C=CCN(c1ccccc1)S(=O)(=O)c1cccc(C(=O)NC2CCN(Cc3ccccc3)CC2)c1	21	3	15	19	58*	3	44*
Cc1cc(-n2c(C)cc(C(=O)CSc3ncnc4ccccc34)c2C)no1	36	29	25	41	54*	-4	60*
CCN(CC)S(=O)(=O)c1cc(NC(=O)C2CC(=O)N(Cc3ccccc3)C2)ccc1Cl (stereo not drawn)	20	12	5	16	53*	1	25
C=C(C(=O)c1ccccc1)C(C)C(=C)C(=O)c1ccccc1	41	47	17	21	58*	47*	87*
Cc1ccc2oc(=O)c3cc(C(=O)NCCCN4C(C)CCCC4C)sc3c2c1 (stereo not drawn)	-21	5	-42	-23	-29	/	/
COc1ccc(OC)c(CN2C(=O)CSCC2(C)C(=O)NCc2ccccc2)c1 (stereo not drawn)	/	21	/	-1	0	/	/
COc1cc(CCC(=O)Nc2ccc(C)c(S(=O)(=O)N3CCCCCC3)c2)cc(OC)c1OC	13	29	0	28	54*	1	25
c1ccc(CN2CCC(Nc3ncnc4sccc34)CC2)cc1	15	-3	17	-1	1	/	/
Cc1ccc(-n2c(C)cc(C(=O)NS(=O)(=O)c3ccc(C)cc3)c2C)cc1	18	-1	5	-16	8	/	/
Cc1cc(C)nc(NC(N)=NC(C)c2ccccc2)n1 (stereo not drawn)	/	12	/	/	-14	/	/
O=C(NC1CCCCN(Cc2cccc(Cl)c2)C1=O)c1ccc(COc2ccccc2)cc1 (stereo not drawn)	/	18	/	/	48*	1	36
